An excerpt weighted towards active compounds, which were near 0.54% of everything screened.
Cathepsin G inh = human cathepsin G inhibitors, primary screen, biochemical, pooled compound mixtures, AMC fluorescence | purified enzyme, AMC-tetrapeptide fluorescence | 0.2% of 62,000 active | inhibition, % at 5 µM (by protocol);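 active means inhibition above 20% in each of the two mixture wells holding the compound; inactive means inhibition of 20% or less in either well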;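 further: 0% = enzyme control without mixture and 100% = blank lacking enzyme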
CatB mixtures = cathepsin B inhibitors from pooled compounds, primary screen, biochemical, compound mixtures, AMC fluorescence; P07858; Purified cathepsin B, AMC dipeptide fluorescence; inhibition, %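 (ten-compound pools at 5 µM per compound and 50 µM total)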; 0.06% of 62,000 active; in the data active means inhibition above about 22%, passing the limit was not always enough;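 further: 0% = enzyme without compound and 100% = no enzyme blank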
C1s inh = complement C1s protease inhibitors, primary screen, biochemical, 10-compound mixtures. AID 538, 2006. mean inhibition % of two 10-compound mixtures (hits give high values), % at 5 µM (by protocol). 0.16% of 62,000 active. purified C1s, fluorogenic AMC substrate, pooled mixtures;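 active means inhibition above 20% in each of the two 10-compound mixture wells holding the compound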;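 further: 0% = enzyme wells lacking compound mixture and 100% = no-enzyme blank wells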
CatB block = human cathepsin B inhibitors, primary screen, biochemical, fluorogenic substrate; P07858; purified cathepsin B, fluorescence; AID 453, 2006; inhibition, %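 (tested at 10 µM)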; 0.1% of 63,000 active; in the data active means inhibition above about 21%;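 further: 0% = enzyme with no compound and 100% = no enzyme blank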
CatS inh = inhibitors of human cathepsin S, biochemical, compound mixtures. inhibition, %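 (tested at 5 µM per compound within 10-compound mixtures)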. 0.06% of 62,000 active. recombinant cathepsin S, AMC dipeptide fluorescence, pooled mixtures. AID 501, 2006; in the data active means inhibition above about 32%, passing the limit was not always enough;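 further: 0% = enzyme without compound and 100% = blank without enzyme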
CatL inh = inhibitors of human cathepsin L, biochemical | purified cathepsin L, fluorogenic substrate, fluorescence | inhibition, %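 (tested at 10 µM)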 | 0.17% of 58,000 active; in the data active means inhibition above about 45%;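 further: 0% = enzyme with no compound and 100% = no enzyme blank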
Numbers without * were called inactive; . = not tested or not shown.

SMILES	Cathepsin G inh	CatB mixtures	C1s inh	CatB block	CatS inh	CatL inh
COc1ccc(S(=O)(=O)Nc2cc(C(=O)NCCC(C)C)ccc2N2CCOCC2)cc1	1	0	-4	-1	1	13
COc1cccc(C2=CC(c3cccc(OC)c3OC(F)F)n3nnnc3N2)c1 (stereo unspecified)	-3	3	-17	6	13	17
CC1CCN(Cc2ccc(NC(=O)C3CCN(c4nnc(-n5cccc5)s4)CC3)cc2)CC1	14	6	4	13	.	67*
O=C(O)c1ccccc1C(=O)NCc1ccc(F)cc1	21	-1	-22	21*	2	12
COc1ccc(N(CC(=O)Nc2cccc(C)c2C)S(=O)(=O)c2c(C)n[nH]c2C)cc1	1	1	-1	62*	3	12

Bioassay records (PubChem)
